Experimental findings from PubChem BioAssay AID1851 (National Center for Advancing Translational Sciences (NCATS), 2009) are described below.

Usually AC50 stands for the concentration at which the activity in the assay is half-maximal.

SMILES strings stand for the structures. Screen size: about 16,000 compounds; about 5,800 (36%) were called active. Inconclusive results (about 23%) are left out. The call rests on the fitted dose curve; in most records, active means well fitted curve in the direction sought with a large enough effect; inconclusive means small, poorly fitted or top-dose-only effect, or effect the other way; inactive means no such curve, though single readings can be large or run the other way. This is one part of the list.
On the % scale 0 is the no-effect control and ±100 the full control effect.

This assay deals with Cytochrome P450 2C19 (Homo sapiens) (UniProt P33261). Kind of assay: Cytochrome panel assay with activity outcomes. The conditions noted are these: recombinant CYP, pro-luciferin dealkylation, luminescence, p450-cyp2c19; series mostly up to 57.1 µM; activity, negative = inhibition: at the top concentration.
Cytochrome P450 2C19 (Homo sapiens), sequence (P33261 whole entry, looked up): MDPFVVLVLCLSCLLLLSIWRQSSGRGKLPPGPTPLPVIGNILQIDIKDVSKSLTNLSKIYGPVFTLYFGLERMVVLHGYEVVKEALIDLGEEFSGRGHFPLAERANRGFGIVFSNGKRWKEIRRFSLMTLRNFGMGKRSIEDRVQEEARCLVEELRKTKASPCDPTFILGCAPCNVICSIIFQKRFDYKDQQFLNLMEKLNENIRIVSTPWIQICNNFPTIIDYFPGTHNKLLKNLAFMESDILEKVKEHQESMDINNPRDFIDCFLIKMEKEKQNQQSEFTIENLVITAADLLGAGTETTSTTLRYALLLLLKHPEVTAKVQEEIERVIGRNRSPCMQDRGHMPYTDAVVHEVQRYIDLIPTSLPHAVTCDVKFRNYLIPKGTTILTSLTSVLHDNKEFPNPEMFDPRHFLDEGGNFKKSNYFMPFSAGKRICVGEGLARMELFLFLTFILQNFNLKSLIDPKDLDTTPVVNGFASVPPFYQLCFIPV
Take `O=C(Oc1ccccc1[N+](=O)[O-])c1cccnc1`: the “activity, negative = inhibition” value was 2.69% (inactive). As for `COc1ccc(NC(C)=O)cc1NC(=O)CN1CCN(CC(=O)Nc2ccccc2Cl)CC1`, the AC50 is 7.94 µM (active). For `CN(C)C(=O)c1ccc(-c2nccc(NCc3cccnc3)n2)cc1`, the “activity, negative = inhibition” value is -1.41% (inactive).

With `Oc1c(Cl)cc(CN(Cc2cc(Cl)c(O)c(Cl)c2)C2CCCCC2)cc1Cl`, the activity, negative = inhibition is -4.32% [at 11.4 µM] (inactive).

Turning to `O=C(c1cc(C(F)(F)F)cc(C(F)(F)F)c1)N1CCC2(CC1)CN(c1ccccc1)C2`, the “activity, negative = inhibition” value was -14.2% (inactive). Consider `CC(C)=CCC/C(C)=C/CO/N=C1/C[C@@H](O)[C@@H](O)[C@@H]2[C@@H]3C(=O)N(Cc4ccc5c(c4)OCO5)C(=O)[C@H]3CC[C@@H]12`, for which the activity, negative = inhibition was 17.2% [at 11.4 µM] (inactive).

With `O=C(c1cnccn1)N1CCC2(CC1)CCN(c1ccccn1)CC2`, the “activity, negative = inhibition” value is -16.2% (inactive).

As to `CC(C)(C)C(=O)OCOC(=O)[C@@H]1N2C(=O)[C@@H](NC(=O)[C@H](N)c3ccccc3)[C@H]2SC1(C)C`, the activity, negative = inhibition is -7.95% [at 25.6 µM] (inactive). `CNC(=O)[C@H]1O[C@H](n2cnc3c(NCc4cccc(I)c4)ncnc32)[C@@H](O)[C@@H]1O`: the “activity, negative = inhibition” value was 11.7% (inactive). For `Cn1c(C(=O)O)c(CC(=O)NCc2cccnc2)c2ccccc21`, the “activity, negative = inhibition” value was 4.63% (inactive). On the same count and under the same terms, the value for `O=C(O)c1ccccc1-c1ccccc1C(=O)Nc1ccc2c(c1)Cc1cc(F)ccc1-2` was -34% [at 11.4 µM] (inactive); that for `CC(C)(CO[C@H]1C[C@H]2CC[C@@]1(C)C2(C)C)[N+](=O)[O-]` was 12.6% [at 11.4 µM] (inactive). `Nc1ccc(N2C(=O)c3ccccc3C2=O)c(Cl)c1`: the “activity, negative = inhibition” value is -14.9% (inactive). With `CC(C)C1NC(=S)N(Cc2ccccc2)C1=O` (stereo unspecified), the AC50 is 2 µM (active).

Take `Cn1nnnc1SCc1ccccc1[N+](=O)[O-]`: the AC50 was 25.1 µM (active). On the same count and under the same terms, the value for `CCCCNC(=O)C(=O)NC(C)CCc1ccccc1` (stereo unspecified) was 14.1 µM (active); that for `N#CCCn1c(=O)c(CCc2ccccc2)nc2cnc(Oc3ccccc3)nc21` was 31.6 µM (active); that for `Clc1ccccc1-c1cncnc1NCc1cccs1` was 1.58 µM (active).

For `COc1ccc(NS(=O)(=O)c2ccc(I)cc2)cc1N1CCN(C)CC1`, the “activity, negative = inhibition” value is -0.637% (inactive). Turning to `COc1cc2c3cc1Oc1c(OC)c(OC)cc4c1[C@@H](Cc1ccc(O)c(c1)Oc1ccc(cc1)C[C@@H]3N(C)CC2)CN(C)C4`, the “activity, negative = inhibition” value was -44.9% [at 11.4 µM] (inactive). Still for that read-out and setting: the value for `CC(=O)OC[C@@H]1O[C@H](CCO/N=C\[C@@H](C)[C@H](OCc2ccccc2)C(C)C)C=C[C@@H]1OC(C)=O` was -11.7% [at 11.4 µM] (inactive). With `Cc1ccc(S(=O)(=O)N2CCC(C(=O)NCCCOC(C)C)CC2)cc1`, the “activity, negative = inhibition” value was -28.9% (inactive). On the same count and under the same terms, the value for `Br/C(=N\Nc1nn[nH]n1)c1ccncc1` was 22.2% [at 11.4 µM] (inactive).

Regarding `CCOC(=O)/C(C#N)=C\c1ccc(OCC(=O)Nc2ccc(C)cc2C)c(OC)c1`, the AC50 was 2.82 µM (active).

`c1ccc(CNc2ccnc(-c3cccnc3)n2)cc1`: the AC50 was 2.51 µM (active). As for `Cc1ccccc1OCC(O)Cn1c2ccccc2c2ccccc21` (stereo unspecified), the AC50 is 0.631 µM (active).

`Cc1cc2c(=O)[nH]c(N)nc2nc1C`: the activity, negative = inhibition is 20.6% [at 11.4 µM] (inactive).

For the molecule `CC(C)NC(=O)N1CCC2(CC1)CCN(C(=O)c1cccc(F)c1)CC2`, the “activity, negative = inhibition” value is 0.929% (inactive).

`COc1ncc2nc(-c3cccs3)c(=O)n(C)c2n1`: the “activity, negative = inhibition” value is 2.77% (inactive). As to `Cc1ccccc1NC(=O)Cn1cnc2c1c(=O)n(C)c(=O)n2C`, the “activity, negative = inhibition” value is -34.6% (inactive). Same read-out and setting: the value for `CCOC(=O)C(=CNc1cccc(C)c1C)C(=O)OCC` was 16.7% (inactive). Turning to `Cc1ccccc1CN1C2=NCCN2C(=O)C2=C1CCN(Cc1ccccc1)C2`, the activity, negative = inhibition was 10.2% [at 11.4 µM] (inactive). As to `CCC(=O)Nc1c2c(nc3c1CCC3)CCCC2`, the “activity, negative = inhibition” value was -14.8% (inactive). Turning to `CC(=O)CSc1nnc(Cc2ccc([N+](=O)[O-])cc2)o1`, the AC50 is 7.08 µM (active). On the same count and under the same terms, the value for `Cc1nnc(-c2cccc(Br)c2)c2cn(-c3ccc(Br)cc3)nc12` was 5.01 µM (active). The same measure, in the same setting: the value for `Cc1cccc(NC(=S)NC(=O)c2cccs2)n1` was 3.55 µM (active); that for `CCOc1ccc(OCC)c(-c2c(=O)n(OCc3ccccc3C(=O)OC)c3ccccc3[n+]2[O-])c1` was 4.47 µM (active); that for `CC(=O)c1ccc(N2CCC(c3cc(-c4ccc(Cl)cc4Cl)n[nH]3)CC2)c([N+](=O)[O-])c1` was 0.282 µM (active). On the same count and under the same terms, the value for `Cc1ccccc1C(=O)c1cccn1CC(=O)NCc1ccco1` was 11.2 µM (active).

As to `COc1ncc2nc(-c3ccc(F)cc3)c(=O)n(C)c2n1`, the “activity, negative = inhibition” value was -5.58% (inactive). On the same count and under the same terms, the value for `O=C(NNC(=O)c1ccccc1)C(=O)N1CCCCC1` was 14.9% (inactive).

`COc1ncc2nc(-c3ccc(Cl)cc3)c(=O)n(-c3ccccc3)c2n1`: the “activity, negative = inhibition” value is -31.9% (inactive).

With `CC[C@]1(O)C[C@@H]2CN(CCc3c([nH]c4ccccc34)[C@](C(=O)OC)(c3cc4c(cc3OC)N(C)[C@H]3[C@](O)(C(=O)OC)[C@@H](C(=O)OC)[C@@]5(CC)C=CCN6CC[C@@]43[C@@H]65)C2)C1`, the “activity, negative = inhibition” value was -25.1% (inactive). Turning to `COc1nc(Cl)nc(Cl)c1Cl` (tested in a mixture with another compound), the activity, negative = inhibition was -12.4% [at 11.4 µM] (inactive).

Take `Cc1cc(Oc2ccccc2)nc(NCc2ccccc2)n1`: the AC50 is 3.16 µM (active). For the molecule `CN(C)c1ccc(-c2cncnc2NCCN2CCOCC2)cc1`, the AC50 is 6.31 µM (active). Turning to `Cc1nc2c(O)cccc2c(=O)[nH]1`, the AC50 was 0.398 µM (active).

On to `Cc1ccccc1-c1ccc2ncnc(N(C)C)c2c1`, for which the AC50 was 7.94 µM (active).

For `Cc1cccc(C)c1NC(=O)[C@H](C)N`, the “activity, negative = inhibition” value was 11.1% [at 25.6 µM] (inactive). Turning to `CCCS(=O)(=O)N1CCCC(C(=O)N2CCN(C(=O)OCC)CC2)C1` (stereo unspecified), the “activity, negative = inhibition” value was 23% (inactive). Same read-out and setting: the value for `CCOc1ccccc1NC(=O)C(=O)NCC1CCCN1CC` (stereo unspecified) was -28.1% (inactive). For `CCc1ccc(NC(=O)c2cc(C(C)C)on2)cc1`, the “activity, negative = inhibition” value is -13.3% (inactive). Still for that read-out and setting: the value for `O=C1C2C3C=CC(C3)C2C(=O)N1c1ncn[nH]1` (stereo unspecified) was -7.13% (inactive).

As for `Cc1cc2c(s1)CCCCC(=O)N2`, the half-maximal activity concentration (AC50) is 22.4 µM (active).

On to `CC1(C)CC(NCc2ccc3c(c2)OCO3)CCO1` (stereo unspecified), for which the AC50 is 11.2 µM (active). Turning to `Cc1cccc(Oc2coc3cc(OC(=O)c4cccs4)ccc3c2=O)c1`, the AC50 was 3.98 µM (active).

Take `COc1cccc(-c2ccc3ncnc(NC4CC4)c3c2)c1`: the AC50 was 1.26 µM (active). On the same count and under the same terms, the value for `C/C(CCN1CCc2nc(-c3ccccc3)c(-c3ccccc3)cc2C1)=N\OC[C@@H](C)[C@H](OCc1ccccc1)C(C)C` was 1.58 µM (active). Turning to `COCOc1cc(OC)ccc1C(=O)/C=C\c1ccc2c(c1)OCO2`, the half-maximal activity concentration (AC50) was 0.1 µM (active).

`O=C(Cn1cccc1C(=O)c1ccccc1)NCc1cccs1`: the AC50 is 2.82 µM (active). `O=C(Cn1nc(C(F)F)cc1C(F)F)N/N=C/c1ccc2c(c1)OCO2`: the AC50 is 1.58 µM (active).

Regarding `COc1ccc(-n2c(=O)c(CCc3ccccc3)nc3cnc(OC)nc32)cc1`, the AC50 is 6.31 µM (active). Turning to `CC(=O)N1N=C(c2cccc([N+](=O)[O-])c2)OC1c1ccc(Cl)cc1Cl` (stereo unspecified), the AC50 is 0.447 µM (active).

With `NC([N-]/N=C/c1ccccn1)=[S]=[Fe].O=S(=O)(O)O`, the activity, negative = inhibition was -35.2% [at 11.4 µM] (inactive).

In the case of `COc1ncc2nc(-c3cc(F)cc(F)c3)c(=O)n(-c3ccccc3)c2n1`, the “activity, negative = inhibition” value was -6.54% (inactive). As to `CCS(=O)(=O)c1ccc2c(c1)N(S(C)(=O)=O)CC(C(=O)NCCOC)O2` (stereo unspecified), the “activity, negative = inhibition” value was -18.7% (inactive).

`CN1Cc2c(C(=O)OC(C)(C)C)ncn2-c2ccsc2C1=O`: the AC50 was 1.26 µM (active).

In the case of `N#Cc1cccc(-c2cncnc2NCc2ccccc2)c1`, the AC50 was 7.94 µM (active). Same read-out and setting: the value for `CC1(C)Cc2c(ccc3ccccc23)C(=O)N1` was 10 µM (active). `O=C(CSc1nnc(SCc2cccc3ccccc23)s1)c1ccc2c(c1)OCO2`: the concentration at half-maximal activity (AC50) is 2.51 µM (active). Regarding `CN(C(=O)c1cnc(N2CCN(c3ncccn3)CC2)c2ccccc12)c1ccc(Cl)cc1`, the AC50 was 1.58 µM (active). With `COC(=O)C/C=C\[C@@H](C)[C@@H](/C=N\OC[C@@H](O)[C@H]1O[C@H]2OC(C)(C)O[C@H]2[C@@H]1O)OC`, the activity, negative = inhibition is -19.4% [at 11.4 µM] (inactive). Consider `O=C(O)[C@H]1CCCC[C@@H]1C(=O)Nc1nc2ccccc2[nH]1`, for which the activity, negative = inhibition was 26.5% [at 11.4 µM] (inactive). On the same count and under the same terms, the value for `O=C(CO)N/N=C/c1ccccc1F` was -2.42% (inactive). Still for that read-out and setting: the value for `O=C(NCCCN1CCCCCC1)[C@@H](c1ccccc1)C1CCCCC1` was -22.4% (inactive); that for `CC(=O)NC1=NC(=O)C(C)S1` (stereo unspecified) was 17.4% (inactive). For the molecule `COc1cccc(-c2ccc3ncnc(NCc4cccnc4)c3c2)c1`, the AC50 is 0.0126 µM (active). As for `Cc1cccc(CNc2ccnc(-c3cccnc3)n2)c1`, the AC50 was 2.51 µM (active). As to `c1ccc(CNc2ncncc2-c2ccoc2)cc1`, the AC50 is 10 µM (active). As to `CCOC(=O)c1c(C(C)(C)C)oc2ccc(O)cc12`, the AC50 was 3.98 µM (active). `NS(=O)(=O)c1ccc(NCc2cnc3ccccc3n2)cc1`: the “activity, negative = inhibition” value is 20.6% [at 11.4 µM] (inactive). For the molecule `CC(Sc1ccc2c(c1)OCCO2)C(=O)Nc1ncc(Cl)cc1Cl` (stereo unspecified), the AC50 was 2.82 µM (active). For `Cc1cc([N+](=O)[O-])ccc1-c1ccc(C2Nc3ccccc3C(=O)N2O)o1` (stereo unspecified), the AC50 was 4.47 µM (active). Same read-out and setting: the value for `Cc1cc(-c2cc(-c3ccc(Cl)cc3)nc(N)c2C#N)co1` was 0.282 µM (active). On to `CSc1cccc(NC(=O)Cn2cccc2)c1`, for which the AC50 was 6.31 µM (active). As for `O=C(CCN1C(=O)C2C3C=CC(C3)C2C1=O)NCCN1CCCc2ccccc21` (stereo unspecified), the AC50 is 28.2 µM (active). Take `COc1ccc2nc(N)sc2c1`: the AC50 was 31.6 µM (active). On the same count and under the same terms, the value for `O=C(NCc1ccco1)c1cc(C(=O)C2CC2)c[nH]1` was 25.1 µM (active); that for `COc1ccc(CCNC(=O)COc2ccc(S(=O)(=O)NC3CCCCC3)cc2Cl)cc1` was 7.94 µM (active); that for `CCOC(=O)c1cnc2ccc(C)cc2c1Sc1ccccc1C(=O)OC` was 1.26 µM (active).

With `CCOC(=O)N/N=C1/C[C@@H](O)[C@@H](O)[C@@H]2[C@@H]3C(=O)N(c4cccc(Oc5ccccc5)c4)C(=O)[C@H]3CC[C@@H]12`, the “activity, negative = inhibition” value is -10.2% [at 11.4 µM] (inactive).
